Measurements as given in PubChem BioAssay AID602254 (Broad Institute, 2012).
Fewer than 10 of roughly 1,000 compounds were called active.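 Rule for the calls: active = fitted half-maximal concentration no higher than twice the top valid tested dose, with signal falling; inconclusive = flat curve with 30 to 70% inhibition, or poor fit; inactive = the rest.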 The list is a sample of the results. Potency and affinity values are given separately.

Molecular target: Golgi-associated PDZ and coiled-coil motif-containing protein (Homo sapiens) (UniProt Q9HD26)
Test: blockers of CAL PDZ–TMR peptide complex – biochemical, fluorescence polarization, untagged CAL PDZ, cherry-pick, set 2, dose response (AID 602254);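 note: 0% = DMSO neutral control and -100% = unlabeled peptide PRC23 positive control; more negative means stronger blocking of peptide binding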
Conditions: Purified CAL PDZ; series mostly up to 60 µM; activity change, negative = inhibition: at the top concentration

Activity change, negative = inhibition, inactive:
COc1ccc(NC2CCCN(C(=O)c3csc(C(C)C)n3)C2)cc1 (centres undefined) -1.33%
O=C1OC(CO)CN1Cc1ccccc1 (centres undefined) -3.64%
O=S1(=O)c2c(F)cccc2OC(COCc2ccccc2)CN1C1CCCC1 (centres undefined) 9.91%
Cc1ccc(C)c(N(CC(=O)N2CCCC2)S(C)(=O)=O)c1 6.46%
COc1ccc(NC(=O)n2ncc3c(C)cccc32)cc1 2.29%
O=C(O)c1c(-c2ccc(Cl)cc2)cn2ccccc12 -0.658%
O=C(NCc1ccncc1)C(=O)N/N=C/c1ccccn1 -0.098%
O=C(COC(=O)COc1ccc(Br)cc1)NCC1CCCO1 (centres undefined) -4.89%
CCCCN1CC(COCc2ccccc2)Oc2cccc(F)c2S1(=O)=O (centres undefined) 0.998%
COc1ccccc1C(=O)Nc1ccc2c(c1)nc(CN1CCCCC1)n2C 3.14%
COC(=O)Cc1ccc(NC(=S)Nc2cccc(C)n2)cc1 2.44%
O=C(CN1CCC(n2nnc3cc(C(F)(F)F)ccc32)CC1)Nc1ccc2c(c1)OCCO2 -1.87%
CCOC(=O)C(/C=N/c1cc(C)nn1-c1ccccc1)=C(\C)O 3.31%
CCc1ccc(C(=O)NNC(=O)c2c(CC)noc2C)cc1 -3.88%
COc1ccc(/C=N/N2CCN(Cc3ccc(C)cc3)CC2)cc1Br 1.63%
Cc1ccc(C(=O)NN2C(=O)c3ccc(S(=O)(=O)c4ccc(C(=O)O)cc4)cc3C2=O)cc1 -1.61%
CC(C)CNC(=O)NC(=O)COC(=O)COc1ccc(Cl)cc1Cl 1.9%
COc1ccccc1C(=O)Oc1ccccc1C(=O)Nc1ccccc1 -11.9%
O=C(O)Cc1sc(-c2ccc(Cl)cc2)nc1-c1ccccc1 3.43%
Cc1ccc2nc(NC(=O)COC(=O)c3ccncc3)sc2c1 2.09%
Cc1noc(C)c1COc1cccc(C(=O)OC(C)C#N)c1 (centres undefined) -4%
COc1ccc(CN2CCNC(=O)C2CC(=O)NC2CCCCCCC2)cc1OC (centres undefined) 1.79%
CCC(C)(C(=O)NC1CCCCC1)N(C)C(=O)c1ccccn1 (centres undefined) 0.953%
Cc1cc(CN(C)C(=O)C2CCC(=O)N(CCc3cccc(F)c3)C2)on1 (centres undefined) -0.419%
Cc1onc(-c2c(Cl)cccc2Cl)c1C(=O)N1CCN(c2ncccn2)CC1 2.53%
CC(C)c1ccc(S(=O)(=O)N2CCN(C(=O)c3cccc(F)c3)CC2)cc1 4.73%
Cc1ccc(/C=N/N(C)S(=O)(=O)c2ccc(C)cc2)cc1 -0.427%
CCOc1ccc(NC(=O)CCN2CCN(S(=O)(=O)c3ccc(F)cc3)CC2)cc1 -0.08%
Cc1ccccc1C(=O)c1cccn1CC(=O)NCCC1=CCCCC1 0.05%
COc1ccccc1NC(=O)C1CCN(C(=O)NCc2ccccc2)CC1 0.179%
CCSc1ccccc1C(=O)NCCc1ccccc1 -8.58%
COc1ccc(C)cc1NC(=O)Cn1c(=O)oc2ccccc21 -1.95%
O=C(NNC(=O)C1CCC1)c1ccc(Br)cc1 -0.869%
CC1CCN(C(=O)COc2ncnc3ccccc23)CC1 -1.92%
COc1ccc(CCC(=O)Nc2ncc(C)s2)cc1OC -1.11%
CC(=O)Nc1ccc(NCC(=O)c2ccccc2)cc1 5.34%
O=C(Oc1ccccc1)N1CCOCC1 0.207%
CCCN1CCN(S(=O)(=O)c2ccc3c(c2)CCC(=O)N3)CC1 -0.697%
COC(=O)c1c(NC(=O)CN(C)CC(=O)Nc2ccc(C)cc2)sc2c1CCC(C)C2 (centres undefined) 0.538%
CCOC(=O)Cn1c(=O)oc2cc(S(=O)(=O)N(C)Cc3ccccc3)ccc21 -0.806%
CC(C)Oc1cccc(C(=O)C2CCCN(C(=O)CCn3cnnn3)C2)c1 (centres undefined) 0.618%
CC1CCC(NC(=O)c2nn(C)c3c2CSc2ccccc2-3)CC1 (centres undefined) -0.08%
CCOC(=O)c1ccc(S(=O)(=O)NCC(C)(C)N2CCOCC2)cc1 0.845%
c1ccc(CN2CCCC3(CCCN(Cc4nc(COc5ccccc5)no4)C3)C2)cc1 (centres undefined) -0.026%
O=C(COc1ccc(Cl)cc1)Nc1cc(NC(=O)COc2ccc(Cl)cc2)cc(C(=O)O)c1 9.23%
CN(Cc1cnccn1)Cc1nc(Cc2ccccc2F)no1 0.187%
CCCNC(=O)C1CCC(CNS(=O)(=O)c2ccc3c(c2)CC(C)N3C(C)=O)CC1 (centres undefined) 0.309%
Fc1ccc(Cn2cc(C(=S)N3CCOCC3)c3ccccc32)cc1 0.943%
CCC(=O)N1CCc2cc(Br)cc(S(=O)(=O)N3CCCCC3CC)c21 (centres undefined) -1.65%
CC1CCN(Cc2nnnn2CCCC(=O)NCCc2cnn(C)c2)CC1 -1.37%
Cc1ccc(O)c(-c2cc(-c3cccc(Br)c3)n[nH]2)c1 0.711%
C=CCc1ccc(OCCCCN2CC(C)OC(C)C2)c(OC)c1 (centres undefined) 0.21%
Cc1noc(NS(=O)(=O)c2ccc(NC(=O)c3ccc(N(C)C)cc3)cc2)c1C -0.732%
Cc1ccc(NC(=O)CN(C)C(=O)COc2cccc3ccc(C)nc23)cc1 -0.235%
COc1ccc(-c2[nH]ncc2CNC(C)CCn2cccn2)cc1F (centres undefined) -0.462%
Cc1ccc(N2CCN(CCCCN3C(=O)C4CCCN4C3=O)CC2)cc1 (centres undefined) -1.07%
COc1ccc(-c2csc(N3C(=O)CNC3=S)n2)cc1 -9.99%
N#Cc1ccc(NC(=O)NN2CCCCCC2)cc1 2.36%
CCN1CCCc2cc(CN(CCN3CCOCC3)C(=S)Nc3cccc(C)c3)ccc21 1.91%
N/N=C(\c1ccccc1)c1cc(Br)ccc1N 1.57%
COc1ccc(NC(=O)Oc2cc(C)ccc2C(C)C)cc1 -0.959%
OCCCc1cn(Cc2ccccc2)c2ccccc12 -0.804%
O=C(Cn1cccc1C(=O)c1ccccc1)NCc1ccccc1Cl -3.87%
CC(C)(C)c1cc(C(=O)NNc2cccc(Cl)c2)n(Cc2ccccc2)n1 -0.821%
O=C(NCc1ccc(F)cc1)c1c2c(nc3ccccc13)CCN(Cc1ccccc1)C2 -1.25%
CC(C)CC1NC(=O)N(CC(=O)N(C)C2CCCCC2)C1=O (centres undefined) -0.87%
N#Cc1c(N)c(C#N)c(-c2ccc(O)cc2)c2c1CCCC2 -0.315%
Cc1cccc(C)c1NC(=S)NC(C)(C)CO 1.29%
CC(C)(C)OC(=O)n1cc(C(=O)c2ccccc2O)cn1 1.29%
Cc1cc(Nc2ccccc2Cl)nc(-c2ccccc2O)n1 1.86%
CN(C)CCCNC(=S)Nc1ccc(Oc2ccccc2)cc1 -9.71%
COC(=O)c1ccc(NC(=S)Nc2cccc(C)n2)cc1 -2.33%
Cc1cc(C)nc(NCC(O)CNc2ccccc2C)n1 (centres undefined) 2.94%
Cc1ccc(Cl)c(NC(=O)COC(=O)C2CCC2)c1Cl -2.31%
COC(=O)c1cc2ccsc2n1Cc1cccc(F)c1 1.78%
O=S(=O)(NC1CCCC1)c1ccc(-n2cnnn2)cc1 0.658%
COc1ccc(Cl)cc1C(=O)NNC(=O)CNC(=O)c1ccc(C)s1 -0.888%
COc1ccc(CCNS(=O)(=O)c2ccc(-n3cnnn3)c(OC)c2)cc1OC 1.4%
COc1ccccc1C(=O)NC(CCSC)C(=O)NC1CC1 (centres undefined) 4.47%
COc1ccc(OCCSc2nnc(C(C)NC(=O)c3ccccc3F)n2C)cc1 (centres undefined) -3.42%
CCSc1nnc(NC(=O)CCNC(=O)c2ccccc2Cl)s1 -1.72%
COc1ccc(NC(=O)Nc2nnc(C(C)(C)C)s2)cc1 -1.28%
O=C(CNC(=O)CNC(=O)c1ccc(Cl)cc1Cl)NCc1cccc(Cl)c1 -0.331%
O=C(O)CC(CNC(=O)C1CCCN1C(=O)OCc1ccccc1)c1ccccc1 (centres undefined) -2.42%
CC(=O)c1cc(Cl)ccc1OCC(=O)Nc1cccc(S(=O)(=O)N2CCCC2)c1 6.73%
O=C(COc1ccc2c(c1)OCO2)Nc1nccs1 1.01%
COC(=O)c1ccc(CN2C(=O)c3ccccc3S2(=O)=O)cc1 -0.049%
CCc1nnc(NC(=O)c2cc(S(=O)(=O)N3CCCCC3)ccc2C)s1 1.84%
COC(=O)c1cc(S(=O)(=O)N2CCCC(C)C2)c[nH]1 (centres undefined) 1.02%
